The values below come from PubChem BioAssay (NCATS).

Results filed as inconclusive are left out. Active and inactive are the calls of the source. Calls follow the shape of the dose curve; as a rule, active = well fitted curve in the direction sought with a large enough effect in the signal ratio (not every such curve was filed as active); inconclusive = small, poorly fitted or top-dose-only effect, or effect the other way, or a change in a side signal; inactive = no such curve, though single readings can be large or run the other way; the % refers to the signal ratio.

Sequence of Tyrosine-protein phosphatase non-receptor type substrate 1 (Homo sapiens) + Leukocyte surface antigen CD47 (Homo sapiens) (P78324 whole entry, looked up): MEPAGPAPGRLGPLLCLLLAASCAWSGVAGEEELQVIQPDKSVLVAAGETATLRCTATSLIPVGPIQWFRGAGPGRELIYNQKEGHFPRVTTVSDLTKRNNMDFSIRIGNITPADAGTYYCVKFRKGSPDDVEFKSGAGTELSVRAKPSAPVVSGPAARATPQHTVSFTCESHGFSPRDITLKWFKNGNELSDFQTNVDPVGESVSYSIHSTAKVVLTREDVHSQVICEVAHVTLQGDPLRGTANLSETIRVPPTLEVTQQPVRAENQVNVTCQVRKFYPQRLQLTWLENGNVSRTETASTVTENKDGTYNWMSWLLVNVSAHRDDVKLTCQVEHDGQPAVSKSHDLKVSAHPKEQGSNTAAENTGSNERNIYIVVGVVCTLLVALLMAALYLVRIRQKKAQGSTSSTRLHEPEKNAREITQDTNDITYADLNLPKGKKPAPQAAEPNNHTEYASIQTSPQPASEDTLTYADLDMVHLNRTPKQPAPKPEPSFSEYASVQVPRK
Sequence of Tyrosine-protein phosphatase non-receptor type substrate 1 (Homo sapiens) + Leukocyte surface antigen CD47 (Homo sapiens) (Q08722 whole entry, looked up): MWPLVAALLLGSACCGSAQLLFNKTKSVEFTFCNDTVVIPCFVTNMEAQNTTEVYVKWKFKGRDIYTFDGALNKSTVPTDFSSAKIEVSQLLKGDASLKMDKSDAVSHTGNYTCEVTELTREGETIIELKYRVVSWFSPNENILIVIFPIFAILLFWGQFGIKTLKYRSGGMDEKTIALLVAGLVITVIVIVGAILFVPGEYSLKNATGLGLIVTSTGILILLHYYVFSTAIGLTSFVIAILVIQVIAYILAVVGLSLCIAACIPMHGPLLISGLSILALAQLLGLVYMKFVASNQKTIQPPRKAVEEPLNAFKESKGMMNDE

In the experiment the target is Tyrosine-protein phosphatase non-receptor type substrate 1 (Homo sapiens) + Leukocyte surface antigen CD47 (Homo sapiens) (UniProt P78324+Q08722). Put plainly: CD47-SIRPalpha protein protein interaction - HTRF assay qHTS validation (AID 1347058). Also: 0% is about no effect. To be noted: TR-FRET HTRF CD47-His / biotin-SIRPalpha binding, ratio 665/615; series mostly up to 38.3 µM; activity change, negative = inhibition: at the top concentration. An excerpt:
SIRPalpha is a myeloid cell expressed immunomodulatory receptor that binds the tumor expressed immune checkpoint CD47. Therapeutic disruption of this interaction leads to immune-mediated tumor rejection. This assay was used to quantitate CD47-SIRPalpha binding biochemically and evaluate chemical libraries for novel CD47-SIRPalpha inhibitors. To recapitulate the biological interaction of CD47 and SIRPalpha, we designed expression constructs to produce their recombinant, soluble, extracellular interaction domains. CD47 was produced with an N-terminal 6His tag. SIRPalpha was produced with an N-terminal Avi-Tag for site-specific biotin incorporation. The CD47-SIRPalpha interaction was measured by TR-FRET using affinity tag linked reagents (anti-6His-Eu donor and streptavidin-XL665 acceptor). SIRPalpha without biotin incorporation was used as a positive control inhibitor.
SEQUENCE No. (e.g., 1, 2, 3, etc.); […] (e.g., Cells, Incubation, Reagent, etc.); VALUE and DESCRIPTION.
1a. Reagent. 3 uL CD47-His (12.5 nM) and Anti-His Eu Donor reagent (0.7 nM) added to respective wells in Assay buffer; white/solid bottom high base, med bind 1536-well plates (Greiner 789075)
1b. Reagent. 2 uL Assay buffer negative control for background fluorescence
2. Reagent. 23 nL library compounds (7-pt, 1:4 intraplate titration series) or DMSO control transferred by Pin Tool
3. Centrifuge. Centrifuge plate for 30 s at 1000 RPM
4. Incubation.#Incubate reagents at room temperature for 30 min, protected from light
5. Reagent. 2 uL SIRPalpha-biotin (100 nM) in Assay buffer
6. Incubation.#Incubate reagents at room temperature for 30 min, protected from light
7. Reagent. 1 uL SAV-XL665 (85 nM) acceptor reagent added to respective wells
8. Centrifuge. Centrifuge plate for 30 s at 1000 RPM
9. Incubation. Incubate reagents at room temperature for 30 min, protected from light
10. Detector. Measure Top TR-FRET on EnVision (Eu/APC filter set); calculate ratio Ch1/Ch2
1. Assay buffer composition.#Phosphate buffered saline (PBS; 10 mM Phosphate, 137 mM NaCl, and 2.7 mM KCl; pH 7.4), 0.05% IGEPAL CA-630
2. 23nL of […] library compounds (7 plates) or DMSO vehicle control transferred to 9 Greiner white/solid bottom high base, TC plates in 7 interplate 1:5 titrations (see Yasgar, A. et al. 2008) with Pintool. Two of the 9 plates are DMSO-only in compound field at beginning and end of compound library-treated plates.
10. Detector settings#Mirror = LANCE/DELFIA Dual Enh; Ex. Filter = UV2[TRF] 320; Em. Filter = APC 665; 2nd Em. Filter = Europium 615; Measurement h = 6.5; Ex. light (%) = 100; Delay = […]; Window t = 100 us; No. Seq. windows = 1; Time between flashes = 2000us; No. of flashes = 100; No. of flashes for 2nd detector = 100; Calculation: "Ratio Ch1/Ch2"
On the technique in general: TR-FRET usually uses a lanthanide donor and a delayed reading to cut background.
Consider `Cc1nn(-c2ccccc2)c(C)c1/C=N/N1CCN(Cc2ccccc2)CC1`, for which the “activity change, negative = inhibition” value was -9.81% (inactive).

For `COC(=O)C1=CO[C@@H](O)[C@@H]2C(CO)=CC[C@H]12`, the “activity change, negative = inhibition” value was -4.03% (inactive).

`CCN(CC)CCNC(=O)c1ccc(NS(C)(=O)=O)cc1`: the “activity change, negative = inhibition” value was -1.1% (inactive).

With `Nc1ncnc2n[nH]c(Nc3ccc(F)cc3)c12`, the “activity change, negative = inhibition” value was -1.17% (inactive).

`Clc1ccc2c(c1)N=C(N1CCNCC1)c1ccccc1N2`: the “activity change, negative = inhibition” value is -4.99% (inactive).

`COc1ccccc1N1CCN(CCN2C(=O)CC3(CCCC3)CC2=O)CC1`: the “activity change, negative = inhibition” value was -0.955% (inactive).

As to `C[N+](C)(C)CCO`, the “activity change, negative = inhibition” value was 1.01% (inactive).

In the case of `Brc1ccc([C@H]2CN3CCSC3=N2)cc1`, the “activity change, negative = inhibition” value is -0.416% (inactive).

`NC(N)=NCCCCN=C(N)N`: the “activity change, negative = inhibition” value is -4.39% (inactive).

`CC(C)N(CCC(=O)c1ccc2ccccc2c1)Cc1ccccc1`: the “activity change, negative = inhibition” value is 6.76% (inactive).

For the compound `N[C@@H](Cn1ccc(=O)c(O)c1)C(=O)O`, the “activity change, negative = inhibition” value is 7.18% (inactive).
